In PubChem BioAssay (EPA / NIEHS):
Results filed as inconclusive are left out. Activity calls are given as the source filed them. The calls were made as follows, unless noted: active = hit-call score of the fitted dose curve at least 0.9, where 1 is the maximum; inconclusive = response in the unintended direction; inactive = score below 0.9.

What was measured:
[1] = UKN5_HCS_SBAD2_cell_viability: Viability Assessment in the University of Konstanz (UKN) Leist Lab Neurite Outgrowth Assay in human iPSC-derived immature Dorsal Root Ganglia Neurons (UKN5) (AID 2284056; active = hit-call score of the fitted dose curve at least 0.9, where 1 is the maximum; inactive = score below 0.9)
How it was run: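 iPSC-derived immature peripheral neurons (SBAD2) seeded on Matrigel with CHIR99021, SU5402 and DAPT, dosed 1 h later for 24 h. Viability from Hoechst H-33342 and calcein-AM live staining, high-content imaging; bidirectional fit versus DMSO.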

[2] = UKN5_HCS_SBAD2_neurite_outgrowth: University of Konstanz (UKN) Leist Lab Neurite Outgrowth Assay in human iPSC-derived immature Dorsal Root Ganglia Neurons (UKN5) (AID 2284070; active = hit-call score of the fitted dose curve at least 0.9, where 1 is the maximum; inactive = score below 0.9); conditions: actives raise or lower the signal
How it was run: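 Neurite outgrowth is quantified as calcein-AM-labelled neurite area in human iPSC-derived peripheral neurons treated for 24 h, starting 1 h after plating in medium with CHIR99021 (1.5 uM), SU5402 (5 uM) and DAPT (5 uM).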

[3] = UKN2_HCS_IMR90_neural_migration: University of Konstanz (UKN) Leist Lab Neural Crest Cell Migration Assay in human induced IMR90 Pluripotent Stem Cells (UKN2) (AID 2284204; active = hit-call score of the fitted dose curve at least 0.9, where 1 is the maximum; inactive = score below 0.9); conditions: actives raise or lower the signal
How it was run: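 Stopper-exclusion migration (cMINC), human iPSC-derived neural crest cells; N2-S + EGF/FGF; compound added 24 h post-stopper removal, 24 h exposure. Readout: calcein-AM/Hoechst 30 min, HCS fluorescence imaging; bidirectional fitting, DMSO baseline.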

[4] = UKN4_HCS_LUHMES_neurite_outgrowth: University of Konstanz (UKN) Leist Lab Neurite Outgrowth Assay in human LUHMES cells (UKN4) (AID 2284206; active = hit-call score of the fitted dose curve at least 0.9, where 1 is the maximum; inactive = score below 0.9); conditions: actives raise or lower the signal
How it was run: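 Neurite area in dopaminergic-model LUHMES neurons is measured by high-content imaging of calcein-AM after 24 h treatment starting shortly after day-2 replating; Hoechst staining tracks viability.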

[5] = UKN4_HCS_LUHMES_cell_viability: Viability Assessment in the University of Konstanz (UKN) Leist Lab Neurite Outgrowth Assay in human LUHMES cells (UKN4) (AID 2284232; active = hit-call score of the fitted dose curve at least 0.9, where 1 is the maximum; inactive = score below 0.9)
How it was run: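 Measured in replated, 2-day-differentiated LUHMES cells treated 24 h; stained 30 min with H-33342 and calcein-AM before high-content imaging.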

[6] = UKN2_HCS_IMR90_cell_viability: Viability Assessment in the University of Konstanz (UKN) Leist Lab Neural Crest Cell Migration Assay in human induced IMR90 Pluripotent Stem Cells (UKN2) (AID 2284233; active = hit-call score of the fitted dose curve at least 0.9, where 1 is the maximum; inactive = score below 0.9;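 also: cells exposed to compound for 24 h after a 24 h migration phase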)
How it was run: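 Viability read as calcein-AM fluorescence by high-content imaging, Hoechst co-stain, 30 min. Human iPSC (IMR90) neural crest cells had migrated 24 h into stopper-defined gaps before 24 h chemical exposure. Fitted bidirectionally relative to DMSO.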

[7] = TOX21_p53_BLA_p3_viability: Viability Assessment in the Tox21 HCT-116 p53 Agonism Beta-lactamase Assay, Phase 3 (AID 2283593);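 also: cells exposed to compound for 16 h before reading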
How it was run: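 HCT116 cells, 4000/well, dosed 5 h after plating by pin transfer (217-fold dilution from DMSO stock) and incubated 16 h at 37C, 5% CO2. Viability read as ATP luminescence with CellTiter-Glo after 30 min at room temperature.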

[8] = target: Cellular tumor antigen p53 (Homo sapiens) (UniProt P04637); experiment: TOX21_p53_BLA_p3_ratio: Tox21 HCT-116 p53 Agonism Beta-lactamase Assay, Ratio, Phase 3 (AID 2283596)
Sequence of Cellular tumor antigen p53 (Homo sapiens) (P04637 whole entry, looked up): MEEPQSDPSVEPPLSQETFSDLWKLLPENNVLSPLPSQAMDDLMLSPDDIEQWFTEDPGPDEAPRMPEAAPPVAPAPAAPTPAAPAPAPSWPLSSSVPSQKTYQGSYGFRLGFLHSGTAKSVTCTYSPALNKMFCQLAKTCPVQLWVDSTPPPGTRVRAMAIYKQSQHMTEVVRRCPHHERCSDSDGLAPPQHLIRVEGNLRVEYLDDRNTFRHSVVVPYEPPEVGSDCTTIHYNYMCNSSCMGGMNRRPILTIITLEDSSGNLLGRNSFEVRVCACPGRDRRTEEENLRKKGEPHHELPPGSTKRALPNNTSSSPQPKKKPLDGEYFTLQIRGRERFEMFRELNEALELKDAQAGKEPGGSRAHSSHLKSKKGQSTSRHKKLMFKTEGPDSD
How it was run: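 Cells were seeded at 4000/well, rested 5 h at 37C, then dosed with DMSO compound solutions (217-fold dilution) for 16 h. CCF4-AM substrate was loaded for 2 h at room temperature, and the 460/530 nm emission ratio was fitted for gain of signal versus DMSO.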

[9] = target: Cellular tumor antigen p53 (Homo sapiens) (UniProt P04637); experiment: TOX21_p53_BLA_p5_ratio: Tox21 HCT-116 p53 Agonism Beta-lactamase Assay, Ratio, Phase 5 (AID 2283599)
How it was run: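 HCT-116 p53-bla cells (4000/well) plated 5 h, dosed with compound (217-fold DMSO dilution) for 16 h at 37 C; CCF4-AM substrate 2 h at room temperature. Activity is the 460/530 nm emission ratio (405 nm excitation), fitted in gain-of-signal direction versus DMSO.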

PGR (gene 5241) [10] = target: PGR (gene 5241) (UniProt P06401); experiment: TOX21_PR_BLA_Followup_Antagonist_ratio: Tox21 HEK293 Progesterone Receptor (PR) Antagonism Beta-lactamase Follow-Up Assay, Ratio (AID 2283934);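 also: PR-UAS-bla HEK293T cells stimulated with 1 nM R5020 agonist for 16 hr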
Sequence of PGR (gene 5241) (P06401 whole entry, looked up): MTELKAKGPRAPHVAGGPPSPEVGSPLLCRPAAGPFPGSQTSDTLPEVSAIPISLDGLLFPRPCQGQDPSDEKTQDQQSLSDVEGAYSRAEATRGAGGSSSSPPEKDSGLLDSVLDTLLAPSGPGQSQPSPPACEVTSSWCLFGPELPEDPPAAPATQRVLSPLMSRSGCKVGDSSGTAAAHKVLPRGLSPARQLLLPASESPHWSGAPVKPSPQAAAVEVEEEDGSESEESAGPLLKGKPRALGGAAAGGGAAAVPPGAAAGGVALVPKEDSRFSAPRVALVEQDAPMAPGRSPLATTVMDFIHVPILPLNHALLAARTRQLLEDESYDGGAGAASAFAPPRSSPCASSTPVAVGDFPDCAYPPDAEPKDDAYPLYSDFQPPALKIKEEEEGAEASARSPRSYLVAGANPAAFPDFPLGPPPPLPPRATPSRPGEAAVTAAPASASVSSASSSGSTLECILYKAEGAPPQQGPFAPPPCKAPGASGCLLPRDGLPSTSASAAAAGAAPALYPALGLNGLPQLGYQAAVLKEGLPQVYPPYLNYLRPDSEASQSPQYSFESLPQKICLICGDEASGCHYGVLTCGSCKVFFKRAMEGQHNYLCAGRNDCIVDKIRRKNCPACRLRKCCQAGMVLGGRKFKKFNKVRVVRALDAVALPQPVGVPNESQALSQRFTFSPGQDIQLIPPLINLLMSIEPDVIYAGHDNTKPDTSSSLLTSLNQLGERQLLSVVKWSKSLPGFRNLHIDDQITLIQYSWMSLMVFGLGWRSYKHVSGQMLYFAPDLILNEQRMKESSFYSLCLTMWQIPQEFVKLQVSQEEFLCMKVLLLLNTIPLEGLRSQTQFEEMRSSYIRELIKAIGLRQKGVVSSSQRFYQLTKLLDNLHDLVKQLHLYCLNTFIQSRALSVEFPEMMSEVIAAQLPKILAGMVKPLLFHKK
How it was run: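 Measured in PR-UAS-bla HEK293T cells co-treated with compound and 1 nM promegestone for 16 hr; beta-lactamase ratio read after 2 h FRET substrate loading, with parallel CellTiter-Glo cytotoxicity.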

[11] = TOX21_PR_BLA_Followup_Agonist_viability: Viability Assessment in the Tox21 HEK293 Progesterone Receptor (PR) Agonism Beta-lactamase Follow-Up Assay (AID 2283935);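 also: signal loss means lower viability so actives are cytotoxic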
How it was run: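 Viability is read as CellTiter-Glo luminescence, where loss of signal indicates cytotoxicity. The cells are PR-UAS-bla HEK293T given compounds for 16 hr at 37C and 5% CO2, in the same wells used for the bla readout.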

[12] = TOX21_PR_BLA_Followup_Antagonist_viability: Viability Assessment in the Tox21 HEK293 Progesterone Receptor (PR) Antagonism Beta-lactamase Follow-Up Assay (AID 2283936);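 also: cells exposed to compound with R5020 agonist for 16 h; hits lower the luminescence signal meaning cytotoxicity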
How it was run: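 PR-UAS-bla HEK293T cells in medium with 2% charcoal-stripped FBS were treated with compounds plus R5020 for 16 hr at 37C. After the beta-lactamase read, CellTiter-Glo was added to the same wells and luminescence read after 30 min at room temperature.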

PGR (gene 5241) [13] = target: PGR (gene 5241) (UniProt P06401); experiment: TOX21_PR_LUC_Followup_Antagonist: Tox21 HEK293 Progesterone Receptor (PR) Antagonism Luciferase Follow-Up Assay (AID 2283938);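 also: curve fitted upward as signal gain over DMSO baseline despite antagonist label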
How it was run: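 HEK293-PR-A-luc cells were precultured 5 days in medium with 10% charcoal-stripped FBS, seeded 3,000/well, then exposed to compounds in DMSO for 16 h at 37C. Luciferase was read by ONE-Glo luminescence after 30 min at room temperature.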

[14] = TOX21_PR_LUC_Followup_Antagonist_viability: Viability Assessment in the Tox21 HEK293 Progesterone Receptor (PR) Antagonism Luciferase Follow-Up Assay (AID 2283940)
How it was run: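 Loss of CellTiter-Glo ATP signal indicates cytotoxicity in HEK293-PR-A-luc cells grown in 10% charcoal-stripped FBS medium, seeded 3,000 per well and incubated 16 h with compound at 37C.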

[15] = TOX21_p53_BLA_p5_viability: Viability Assessment in the Tox21 HCT-116 p53 Agonism Beta-lactamase Assay, Phase 5 (AID 2283600)
How it was run: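 Luciferase-coupled ATP quantitation of cells treated for 16 h (37C, 5% CO2) with test chemicals delivered in DMSO via a 217-fold dilution; 4000 cells/well; reagent incubated 30 min at room temperature before luminescence reading.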

[16] = target: Cellular tumor antigen p53 (Homo sapiens) (UniProt P04637); experiment: TOX21_p53_BLA_p4_ratio: Tox21 HCT-116 p53 Agonism Beta-lactamase Assay, Ratio, Phase 4 (AID 2283601)
How it was run: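 HCT-116 p53 beta-lactamase reporter cells (4000/well) preincubated 5 h, then compound (217-fold dilution of DMSO stock) for 16 h at 37C. CCF4-AM substrate added 2 h at room temperature; 460/530 nm emission ratio fitted upward versus DMSO.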

[17] = TOX21_p53_BLA_p4_viability: Viability Assessment in the Tox21 HCT-116 p53 Agonism Beta-lactamase Assay, Phase 4 (AID 2283597);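 also: hits lower the luminescence signal meaning cytotoxicity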
How it was run: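 Cytotoxicity was inferred from loss of CellTiter-Glo luminescence. HCT116 cells had been dosed with compounds after 5 h plating, incubated 16 h at 37C and 5% CO2, and exposed to the CCF4-AM substrate for 2 h.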

Measured: AC50

CN[C@@H](C)Cc1ccccc1
inactive: [1] | [2] | [3] | [4] | [5] | [6]

CCC1COC(Cn2cncn2)(c2ccc(Cl)cc2Cl)O1 (stereo unspecified)
inactive: [7] | [8] | [9] | [11] | [12] | [14]
active: PGR (gene 5241) [10] 60300 nM | PGR (gene 5241) [13] 36300 nM

N#C/C(N)=C(/N)C#N
inactive: [7] | [8] | [15] | [16]

CC(=O)O[C@H]1C[C@H](O[C@H]2[C@@H](O)C[C@H](O[C@H]3[C@@H](O)C[C@H](OC4CC[C@@]5(C)C(CC[C@@H]6[C@@H]5CC[C@]5(C)[C@@H](C7=CC(=O)OC7)[C@@H](O)C[C@]65O)C4)O[C@@H]3C)O[C@@H]2C)O[C@H](C)[C@H]1O[C@@H]1O[C@H](CO)[C@@H](O)[C@H](O)[C@H]1O (stereo partly specified)
active: [7] 683 nM | [17] 582 nM | [15] 473 nM

C1CS1
inactive: [7] | [8] | [17] | [9]

Cc1nnc(-c2ccccc2)c(=O)n1N
inactive: [7] | [8]

CC(C)CCC(=O)O[C@H]1CC[C@H]2[C@@H]3CCC4=CC(=O)CC[C@]4(C)[C@H]3CC[C@]12C
inactive: [7] | [8] | [9] | [15]
